This is an account of results in PubChem BioAssay (EPA / NIEHS).

Structures are written as SMILES. Active and inactive are the calls of the source. How the source made its calls: active means hit-call score of the fitted dose curve at least 0.9, where 1 is the maximum; inactive means score below 0.9.

Common to all, as to conditions: mRNA level, 48 h; actives raise or lower the signal
Read-out in experiment [1]: ABC Transporter (ABCC2), ABCC2 (gene 1244)
Kind of experiment: LTEA_HepaRG_ABCC2: Life Technologies and Expression Analysis (LTEA) Assay for ABC Transporter (ABCC2) using HepaRG (AID 2283464). In outline: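 HepaRG cells were plated 48 h, switched to serum-free induction medium, then exposed in duplicate for 48 h to 8 concentrations (top 100 uM, half-log steps, 0.5% DMSO). ABCC2 mRNA was measured by qRT-PCR normalized to ACTB/GAPDH/POLR2A; bidirectional fitting versus DMSO.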

Read-out in experiment [2]: Broad substrate specificity ATP-binding cassette transporter ABCG2 (Homo sapiens) (UniProt Q9UNQ0)
Kind of experiment: LTEA_HepaRG_ABCG2: Life Technologies and Expression Analysis (LTEA) Assay for ABC Transporter (ABCG2) using HepaRG (AID 2283465). The procedure, abridged:
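Gene expression of ABCG2 in HepaRG liver cells is quantified by qRT-PCR following 48 h exposure across an eight-point series topping at 100 uM. Values come from bidirectional fitting relative to DMSO vehicle.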

Read-out in experiment [3]: ATP-citrate lyase (ACLY), ACLY (gene 47)
Kind of experiment: LTEA_HepaRG_ACLY: Life Technologies and Expression Analysis (LTEA) Assay for ATP-citrate lyase (ACLY) using HepaRG (AID 2283466). The procedure, abridged: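 ACLY expression changes in human HepaRG liver cells are quantified by qRT-PCR after 48 h exposure to test chemicals (maximum 100 uM, half-log steps). Values are fitted in both directions relative to 0.5% DMSO vehicle.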

Read-out in experiment [4]: Peroxisomal acyl-coenzyme A oxidase 1 (ACOX1) gene, ACOX1 (gene 51)
Kind of experiment: LTEA_HepaRG_ACOX1: Life Technologies and Expression Analysis (LTEA) Assay for Peroxisomal acyl-coenzyme A oxidase 1 (ACOX1) gene using HepaRG (AID 2283467). In outline:
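Human HepaRG hepatic cultures, 48 h treatment with test chemicals up to 100 uM. ACOX1 expression read by qRT-PCR relative to 0.5% DMSO vehicle.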

Read-out in experiment [5]: Alkaline Phosphatase, Placental (ALPP) gene, ALPP (gene 250)
Kind of experiment: LTEA_HepaRG_ALPP: Life Technologies and Expression Analysis (LTEA) Assay for Alkaline Phosphatase, Placental (ALPP) gene using HepaRG (AID 2283468). The procedure, abridged: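 Differentiated human HepaRG cells were plated and cultured 48 h, then exposed in duplicate for 48 h in serum-free induction medium to eight half-log concentrations from 100 uM in 0.5% DMSO. ALPP mRNA was measured by TaqMan qRT-PCR, normalized to ACTB, GAPDH, POLR2A.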

Read-out in experiment [6]: Bcl-2 (BAX) gene, BAX (gene 581)
Kind of experiment: LTEA_HepaRG_BAX: Life Technologies and Expression Analysis (LTEA) Assay for Bcl-2 (BAX) gene using HepaRG (AID 2283470). The procedure, abridged: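 Gene expression measured by Fluidigm qRT-PCR with three housekeeping genes for normalisation. HepaRG cells, plated 48 h beforehand, treated 48 h at up to 100 uM (8-point, half-log) in 0.5% DMSO. Bidirectional fitting versus DMSO.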

Read-out in experiment [7]: Alpha-fetoprotein (AFP) gene, AFP (gene 174)
Kind of experiment: LTEA_HepaRG_AFP: Life Technologies and Expression Analysis (LTEA) Assay for Alpha-fetoprotein (AFP) gene using HepaRG (AID 2283472). The procedure, abridged:
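AFP transcript measured by TaqMan qRT-PCR with three housekeeping genes for normalization, after 48 h chemical treatment of HepaRG cells (top 100 uM, half-log steps, 0.5% DMSO). Gain or loss fitted against vehicle.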

Read-out in experiment [8]: BCL2L11 (gene 10018)
Kind of experiment: LTEA_HepaRG_BCL2L11: Life Technologies and Expression Analysis (LTEA) Assay for Bcl-2 (BCL2L11) gene using HepaRG (AID 2283473). In outline: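 Differentiated human HepaRG cells in serum-free induction medium were exposed in duplicate for 48 h to eight concentrations (top 100 uM, half-log steps, 0.5% DMSO). BCL2L11 mRNA was quantified by TaqMan qRT-PCR, normalized to ACTB/GAPDH/POLR2A, bidirectional fit versus DMSO.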

Read-out in experiment [9]: Apolipoprotein A-V (APOA5) gene, APOA5 (gene 116519)
Kind of experiment: LTEA_HepaRG_APOA5: Life Technologies and Expression Analysis (LTEA) Assay for Apolipoprotein A-V (APOA5) gene using HepaRG (AID 2283474). The procedure, abridged:
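Differentiated human HepaRG cells were exposed in duplicate for 48 h to eight half-log concentrations from 100 uM in 0.5% DMSO. APOA5 mRNA was quantified by TaqMan qRT-PCR, normalized to ACTB, GAPDH and POLR2A, and fitted bidirectionally against DMSO.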

Read-out in experiment [10]: Apoptosis regulator Bcl-2 (Homo sapiens) (UniProt P10415)
Kind of experiment: LTEA_HepaRG_BCL2: Life Technologies and Expression Analysis (LTEA) Assay for Bcl-2 gene using HepaRG (AID 2283475). In outline:
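qRT-PCR of BCL2 transcript, normalized to three housekeeping genes (ACTB, GAPDH, POLR2A), after 48 h chemical exposure of HepaRG cells; concentrations top 100 uM with half-log dilutions, 0.5% DMSO vehicle, duplicates; changes up or down fitted relative to vehicle.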

Read-out in experiment [11]: Caspase-3 (Homo sapiens) (UniProt P42574)
Kind of experiment: LTEA_HepaRG_CASP3: Life Technologies and Expression Analysis (LTEA) Assay for cysteine-aspartic acid protease (CASP3) using HepaRG (AID 2283477). In outline:
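Differentiated human HepaRG cells in serum-free induction medium were exposed 48 h to 8-point half-log concentrations from 100 uM (0.5% DMSO vehicle). CASP3 mRNA was measured by qRT-PCR, normalised to ACTB, GAPDH and POLR2A, with bidirectional fitting against DMSO.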

Read-out in experiment [12]: Cytochrome P450 (CYP24A1), CYP24A1 (gene 1591)
Kind of experiment: LTEA_HepaRG_CYP24A1: Life Technologies and Expression Analysis (LTEA) Assay for Cytochrome P450 (CYP24A1) using HepaRG (AID 2283478). The procedure, abridged: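 Differentiated HepaRG cells, pre-cultured 48 h, were exposed in duplicate for 48 h in serum-free induction medium to 8 half-log concentrations (top 100 uM, 0.5% DMSO). CYP24A1 mRNA was quantified by TaqMan qRT-PCR, normalized to ACTB/GAPDH/POLR2A, fitted bidirectionally versus DMSO.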

Read-out in experiment [13]: Cytochrome P450 (CYP1A2), CYP1A2 (gene 1544)
Kind of experiment: LTEA_HepaRG_CYP1A2: Life Technologies and Expression Analysis (LTEA) Assay for Cytochrome P450 (CYP1A2) using HepaRG (AID 2283479). In outline: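 Differentiated human HepaRG cells in serum-free induction medium were exposed in duplicate for 48 h to 8-point half-log concentrations up to 100 uM in 0.5% DMSO. CYP1A2 mRNA measured by qRT-PCR, normalized to ACTB, GAPDH, POLR2A; bidirectional fit vs DMSO.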

Read-out in experiment [14]: cysteine-aspartic acid protease (CASP8), CASP8 (gene 841)
Kind of experiment: LTEA_HepaRG_CASP8: Life Technologies and Expression Analysis (LTEA) Assay for cysteine-aspartic acid protease (CASP8) using HepaRG (AID 2283480). The procedure, abridged: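 Concentration-response in duplicate up to 100 uM (half-log steps, 0.5% DMSO) on differentiated HepaRG cultures for 48 h. Expression change of CASP8 mRNA is determined by TaqMan qRT-PCR with housekeeping-gene normalization.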

Read-out in experiment [15]: Cytochrome P450 (CYP2B6), CYP2B6 (gene 1555)
Kind of experiment: LTEA_HepaRG_CYP2B6: Life Technologies and Expression Analysis (LTEA) Assay for Cytochrome P450 (CYP2B6) using HepaRG (AID 2283481). In outline:
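Differentiated HepaRG cells, serum-free induction medium, exposed 48 h in duplicate to 8-point half-log concentrations from 100 uM in 0.5% DMSO. CYP2B6 mRNA by qRT-PCR, normalized to ACTB, GAPDH, POLR2A; bidirectional fit versus DMSO.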

Read-out in experiment [16]: Cytochrome P450 2C19 (Homo sapiens) (UniProt P33261)
Kind of experiment: LTEA_HepaRG_CYP2C19: Life Technologies and Expression Analysis (LTEA) Assay for CYP2C19 using HepaRG (AID 2283482). In outline: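 Differentiated human HepaRG cells were exposed for 48 h in serum-free induction medium to 8 concentrations (top 100 uM, half-log steps, 0.5% DMSO). CYP2C19 mRNA was measured by qRT-PCR, normalized to ACTB/GAPDH/POLR2A, and fitted bidirectionally against DMSO.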

Read-out in experiment [17]: CYP2C8 (gene 1558)
Kind of experiment: LTEA_HepaRG_CYP2C8: Life Technologies and Expression Analysis (LTEA) Assay for CYP2C8 using HepaRG (AID 2283483). The procedure, abridged:
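This is a transcriptional endpoint in HepaRG cultures: 48 h exposure, highest concentration 100 uM. CYP2C8 mRNA is quantified by TaqMan qRT-PCR.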

Read-out in experiment [18]: CYP2C9 (gene 1559)
Kind of experiment: LTEA_HepaRG_CYP2C9: Life Technologies and Expression Analysis (LTEA) Assay for CYP2C9 using HepaRG (AID 2283484). In outline:
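Eight-point concentration-response (highest 100 uM, half-log dilutions) in HepaRG cells for 48 h; CYP2C9 expression by qRT-PCR normalized to ACTB, GAPDH, POLR2A. Bidirectional fit, DMSO baseline.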

Read-out in experiment [19]: CYP2E1 (gene 1571)
Kind of experiment: LTEA_HepaRG_CYP2E1: Life Technologies and Expression Analysis (LTEA) Assay for CYP2E1 using HepaRG (AID 2283485). In outline: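 CYP2E1 transcript measured by Fluidigm qRT-PCR against three housekeeping genes in human HepaRG cells treated 48 h (top 100 uM, half-log steps, 0.5% DMSO vehicle). Gain or loss fitted relative to DMSO baseline.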

Read-out in experiment [20]: CYP4A11 (gene 1579)
Kind of experiment: LTEA_HepaRG_CYP4A11: Life Technologies and Expression Analysis (LTEA) Assay for CYP4A11 using HepaRG (AID 2283486). In outline:
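Differentiated HepaRG cells, serum-free induction medium, exposed 48 h in duplicate to 8-point half-log series from 100 uM in 0.5% DMSO. CYP4A11 mRNA measured by qRT-PCR, normalized to ACTB, GAPDH, POLR2A; bidirectional fit versus DMSO.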

Sequence of Apoptosis regulator Bcl-2 (Homo sapiens) (P10415 whole entry, looked up): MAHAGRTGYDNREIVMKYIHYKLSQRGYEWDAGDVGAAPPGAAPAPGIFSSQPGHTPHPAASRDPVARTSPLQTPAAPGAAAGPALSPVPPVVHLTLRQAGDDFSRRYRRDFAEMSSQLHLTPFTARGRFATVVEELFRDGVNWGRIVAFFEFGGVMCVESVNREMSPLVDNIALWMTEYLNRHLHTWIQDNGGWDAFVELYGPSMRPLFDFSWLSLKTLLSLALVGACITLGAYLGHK
Sequence of Broad substrate specificity ATP-binding cassette transporter ABCG2 (Homo sapiens) (Q9UNQ0 whole entry, looked up): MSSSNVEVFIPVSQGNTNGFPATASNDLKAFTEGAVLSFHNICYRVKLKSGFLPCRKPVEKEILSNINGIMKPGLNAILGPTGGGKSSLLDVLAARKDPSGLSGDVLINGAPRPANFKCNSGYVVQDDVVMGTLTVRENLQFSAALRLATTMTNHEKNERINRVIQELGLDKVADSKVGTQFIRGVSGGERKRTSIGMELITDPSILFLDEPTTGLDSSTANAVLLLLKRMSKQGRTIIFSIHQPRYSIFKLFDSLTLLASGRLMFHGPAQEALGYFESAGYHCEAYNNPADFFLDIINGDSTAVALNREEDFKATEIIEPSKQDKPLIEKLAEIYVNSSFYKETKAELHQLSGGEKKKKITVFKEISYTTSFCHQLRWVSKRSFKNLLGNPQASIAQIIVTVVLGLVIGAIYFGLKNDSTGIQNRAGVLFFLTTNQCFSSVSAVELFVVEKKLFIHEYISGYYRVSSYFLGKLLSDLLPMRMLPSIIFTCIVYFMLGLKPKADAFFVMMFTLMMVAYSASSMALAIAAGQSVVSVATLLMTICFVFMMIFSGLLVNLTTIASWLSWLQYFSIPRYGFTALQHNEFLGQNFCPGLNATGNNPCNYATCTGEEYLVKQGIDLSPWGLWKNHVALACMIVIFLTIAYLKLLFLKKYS
Sequence of Cytochrome P450 2C19 (Homo sapiens) (P33261 whole entry, looked up): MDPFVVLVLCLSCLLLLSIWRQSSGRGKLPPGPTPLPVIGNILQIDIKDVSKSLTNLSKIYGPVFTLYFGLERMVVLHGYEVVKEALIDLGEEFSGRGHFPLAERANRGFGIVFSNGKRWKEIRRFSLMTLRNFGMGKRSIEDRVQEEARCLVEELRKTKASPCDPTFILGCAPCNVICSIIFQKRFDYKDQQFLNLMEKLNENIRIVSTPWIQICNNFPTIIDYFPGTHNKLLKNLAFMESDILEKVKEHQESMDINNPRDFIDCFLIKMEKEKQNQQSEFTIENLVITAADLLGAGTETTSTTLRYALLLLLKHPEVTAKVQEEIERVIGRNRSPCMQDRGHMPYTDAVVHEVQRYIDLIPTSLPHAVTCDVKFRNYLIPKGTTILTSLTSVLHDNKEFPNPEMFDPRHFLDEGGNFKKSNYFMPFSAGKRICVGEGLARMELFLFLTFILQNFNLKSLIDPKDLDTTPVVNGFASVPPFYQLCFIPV
Sequence of Caspase-3 (Homo sapiens) (P42574 whole entry, looked up): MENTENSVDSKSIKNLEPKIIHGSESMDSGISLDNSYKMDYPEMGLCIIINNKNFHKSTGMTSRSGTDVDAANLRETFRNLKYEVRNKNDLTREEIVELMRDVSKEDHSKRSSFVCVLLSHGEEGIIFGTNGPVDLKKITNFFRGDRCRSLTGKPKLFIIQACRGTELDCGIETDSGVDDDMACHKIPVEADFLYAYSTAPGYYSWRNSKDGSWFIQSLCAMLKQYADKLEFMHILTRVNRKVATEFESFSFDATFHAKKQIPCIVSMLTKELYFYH

With `Clc1cccc(Cl)c1`, the outcome in experiment [1], in [2], in [3], in experiment [4], in [5] and in [6] was inactive. For the same compound, the result in experiment [7], in [8], in experiment [9], in experiment [10], in experiment [11] and in experiment [12] was inactive. Besides, the result in [13], in [14], in experiment [15], in experiment [16], in [17] and in [18] was inactive. Besides, the call in [19] and in experiment [20] was inactive.

In the case of `OCCN(CCO)CCO`, the result in [1], in experiment [2], in [3], in [4], in experiment [5] and in experiment [6] was inactive. Further, the compound was classed as inactive in experiment [7], in [8], in experiment [9], in experiment [10], in experiment [11] and in [12]. The compound was classed as inactive in experiment [13], in [14], in experiment [16], in experiment [17], in experiment [18] and in experiment [19]. Further, the result in experiment [20] was inactive. Also, the concentration at half-maximal activity (AC50) in experiment [15] was 21.1 µM (active).

`CCCCCCCCCCCCc1cccc(S(=O)(=O)O)c1`: the AC50 in experiment [1] is 45 µM (active); in experiment [13], 45 µM (active); in experiment [16] it was 22.7 µM (active); in [17], 45 µM (active); in experiment [20] it was 21.6 µM (active). Further, the outcome in experiment [2], in [3], in experiment [4], in experiment [5], in experiment [6] and in experiment [7] was inactive. The call in experiment [8], in experiment [9], in experiment [10], in experiment [11], in [12] and in experiment [14] was inactive. Moreover, the compound was called inactive in [15], in experiment [18] and in experiment [19].

As to `O=C(O)C1(c2ccc3c(c2)OC[C@H](Cc2ccc(-c4ccccc4)cc2)[C@H]3O)CCCC1`, the compound was called inactive in experiment [1], in experiment [2], in experiment [5], in [7], in experiment [8] and in experiment [9]. Also, the outcome in experiment [10], in [12], in experiment [14], in experiment [15], in experiment [16] and in experiment [17] was inactive. In addition, the compound was classed as inactive in [18] and in experiment [20]. The AC50 is 82.4 µM (active) in experiment [3]; 91.7 µM (active) in experiment [4]; 66.2 µM (active) in experiment [6]; 79 µM (active) in [11]; 25 µM (active) in experiment [13]; 84.5 µM (active) in [19].
